Source: PubChem BioAssay (NCATS)
Where “and” joins values, the source holds several entries; their conditions need not be identical. Identical values can stand only once. Records with an inconclusive call do not appear. Calls of active or inactive are those of the source. Unless noted, the call rests on the fitted dose curve; in most records, active means well fitted cell-killing curve with a large enough effect; inconclusive means small, poorly fitted or top-dose-only effect; inactive means flat fitted curve, though single readings scatter.

Legend:
[1] = Cell Viability - LYMP2-017 (AID 972); further: series mostly up to about 92 µM; on the % scale 0 is the no-effect control and ±100 the full control effect; nearly all actives have a fitted effect of over 55% in size
How it was run: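 Luminescent ATP read-out (CellTiter-Glo, 30 min RT) reports viable cell number. Cells: human lymphoblastoid line, 2500 per well, 5 hr preincubation, 24 hr compound exposure at 37 C. AC50 is derived from qHTS concentration-response data using the standard Hill model.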

[2] = Cell Viability - LYMP2-019 (AID 973);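 further: 0% = DMSO alone and full effect = 92 µM tetraoctylammonium bromide; nearly all actives have a fitted effect of over 55% in size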
How it was run: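 qHTS, 1536-well; 2500 cells/well; 5 hr pre-incubation, 24 hr compound exposure, 37 C; CellTiter-Glo added, 30 min RT; luminescence read; AC50 via standard Hill equation.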

[3] = Cell Viability - LYMP2-021 (AID 974);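 further: compound exposure lasts 24 hours at 37 °C; on the % scale 0 is the no-effect control and ±100 the full control effect; nearly all actives have a fitted effect of over 55% in size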
How it was run: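 ATP luminescence (CellTiter-Glo, 30 min RT) after 24 h compound exposure at 37 C; 2500 human lymphoblastoid cells/well, 5 h settle beforehand. Cytotoxicity = concentration-dependent ATP drop, AC50 by Hill fit.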

[4] = Cell Viability - LYMP2-023 (AID 975);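 further: cellular ATP measured by luciferase luminescence as viability proxy; series mostly up to about 92 µM; plate controls were DMSO only for no effect and 92 µM tetraoctylammonium bromide control for full effect; nearly all actives have a fitted effect of over 55% in size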
How it was run: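 CellTiter-Glo luminescence after 30 min at room temperature; decrease in intracellular ATP reflects toxicity. Cells: human lymphoblastoid line, 2500/well, 24 hr compound exposure at 37 C. AC50 fitted to standard Hill equation from concentration-response.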

[5] = Cell Viability - LYMP2-025 (AID 976);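 further: series mostly up to about 92 µM; plate controls were DMSO only for no effect and tetraoctylammonium bromide control for full effect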
How it was run: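 CellTiter-Glo luminescence (cellular ATP) after 24 h compound exposure at 37 C; LYMP2-025 human lymphoblastoid cells, 2500/well, complete medium. Tetraoctylammonium bromide positive control. AC50 by Hill equation fit of qHTS concentration-response.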

[6] = Cell Viability - LYMP2-002 (AID 977);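 further: series mostly up to about 92 µM; plate controls were DMSO only for no effect and 92 µM tetraoctylammonium bromide for full effect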
How it was run: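 Human lymphoblastoid cells (2500/well) in complete medium were preincubated 5 hr at 37 C, then exposed to compounds for 24 hr at 37 C. Intracellular ATP was read by CellTiter-Glo luminescence; AC50 came from Hill-equation concentration-response fits.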

[7] = Cell Viability - LYMP2-006 (AID 978); further: series mostly up to about 92 µM; on the % scale 0 is the no-effect control and ±100 the full control effect; nearly all actives have a fitted effect of over 60% in size
How it was run: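 Cells are seeded at 2500 per well and rested 5 hr at 37 C. Compounds are added across a concentration series for 24 hr at 37 C, after which ATP is quantified by luciferase luminescence.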

[8] = Cell Viability - LYMP2-008 (AID 980); further: on the % scale 0 is the no-effect control and ±100 the full control effect; nearly all actives have a fitted effect of over 60% in size
How it was run: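 Luminescent ATP read-out (CellTiter-Glo, 30 min RT) after 24 hr compound exposure at 37 C of human lymphoblastoid cells in complete medium. Decrease in ATP taken as cytotoxicity; AC50 derived by standard Hill fit of qHTS concentration-response data.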

[9] = Cell Viability - LYMP2-010 (AID 981)
How it was run: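 qHTS cytotoxicity, 1536-well: 2500 cells/well, 5 hr settle, 24 hr compound at 37 C, CellTiter-Glo 30 min RT, luminescence read. Decrease in ATP = toxicity; AC50 via standard Hill equation. Positive control tetraoctylammonium bromide.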

[10] = Cell Viability - LYMP2-012 (AID 982)
[11] = Cell Viability - LYMP2-016 (AID 984)
How it was run: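 Cells were seeded at 2500 per well and rested 5 hr before a 24 hr compound exposure at 37 C. Viability was then gauged as cellular ATP by luciferase luminescence, with AC50 values fitted to the Hill equation.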

[12] = Cell Viability - LYMP2-018 (AID 985);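 further: plate controls were DMSO only for no effect and tetraoctylammonium bromide at 92 µM for full effect; nearly all actives have a fitted effect of over 50% in size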
How it was run: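 2500 cells/well; 5 hr 37 C; cmpd 24 hr 37 C, complete medium; CellTiter-Glo 30 min RT; luminescence. Tetraoctylammonium bromide positive control. AC50 via Hill fit.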

[13] = Cell Viability - LYMP2-020 (AID 986)
How it was run: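 qHTS, 2500 cells/well; 5 hr then 24 hr compound exposure, 37 C; CellTiter-Glo luminescence after 30 min RT; ATP decrease taken as cytotoxicity; AC50 via Hill equation; tetraoctylammonium bromide positive control.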

[14] = Cell Viability - LYMP2-022 (AID 987)
How it was run: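 Luminescent ATP read-out (CellTiter-Glo, 30 min, RT) after 24 hr, 37 C compound exposure of 2500 human lymphoblastoid cells/well in complete medium. Cytotoxicity taken as concentration-dependent ATP loss; AC50 from standard Hill equation.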

[15] = Cell Viability - LYMP2-024 (AID 988);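 further: plate controls were DMSO only for no effect and 92 µM tetraoctylammonium bromide for full effect; nearly all actives have a fitted effect of over 60% in size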
How it was run: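 ATP-based luminescence (CellTiter-Glo, 30 min RT) after 24 h compound exposure at 37 C of 2500 lymphoblastoid cells/well; decrease in ATP taken as cytotoxicity. qHTS concentration-response fitted to standard Hill equation for AC50.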

[16] = Cell Viability - LYMP1-002 - Assay at 24 hr (AID 993); further: on the % scale 0 is the no-effect control and ±100 the full control effect
How it was run: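 CellTiter-Glo luminescence (intracellular ATP) after 24 h compound exposure, 37 C, in LYMP1-002 human lymphoblastoid cells; decreased ATP taken as cytotoxicity. AC50 from standard Hill fit of concentration-response curves.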

[17] = Cell Viability - LYMP1-002 - Assay at 40 hr (AID 994);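 further: 0% = DMSO only and full inhibition = 92 µM tetraoctylammonium bromide; nearly all actives have a fitted effect of over 60% in size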
How it was run: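 qHTS cytotoxicity; 2500 cells/well, 5 hr 37 C settle, compound 40 hr 37 C. CellTiter-Glo, 30 min RT, luminescence (ATP). Concentration-response, Hill fit → AC50. Pos. ctrl tetraoctylammonium bromide.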

[18] = molecular target: Estrogen receptor (Homo sapiens) (UniProt P03372); assay: qHTS assay for small molecule antagonists of estrogen receptor alpha signaling (AID 588513; active means well fitted curve in the direction sought with a large enough effect in the signal ratio, with a control signal flat, not every such curve was filed as active; the % refers to the signal ratio; further: on the % scale 0 is the no-effect control and ±100 the full control effect)
How it was run: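 Fluorescence from CCF4 substrate after 2 h at room temperature gave reporter activity; cells had been exposed to compound and 0.5nM 17-beta-estradiol for 18 h at 37 C. Hill-equation fitting yielded IC50 and maximal response.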

[19] = molecular target: Estrogen receptor (Homo sapiens) (UniProt P03372); assay: qHTS assay for small molecule agonists of estrogen receptor alpha signaling (AID 588514; calls by dose curve; further: potency means the concentration at half of the fitted maximal effect; nearly all actives have a fitted effect of over 70% in size)
How it was run: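 Read-out: CCF4 fluorescence from a beta-lactamase reporter in ER-alpha-UAS-bla HEK 293 cells after 18 hrs of compound exposure at 37 C. Normalized to 20 nM 17-beta-estradiol (100%) and DMSO (0%).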

[20] = molecular target: Bile acid receptor (Homo sapiens) (UniProt Q96RI1); assay: qHTS assay for small molecule antagonists of farnesoid X receptor signaling (AID 588526; calls by dose curve; further: on the % scale 0 is the no-effect control and ±100 the full control effect)
How it was run: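 Beta-lactamase reporter antagonist mode: HEK293T FXR-UAS-bla cells, titrated compound, CDCA stimulation, 16 h 37 C, CCF4 dye 2 h RT. Data normalized to CDCA 50 uM and DMSO; Hill-fit IC50.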

[21] = molecular target: Glucocorticoid receptor (Homo sapiens) (UniProt P04150); assay: qHTS assay for small molecule agonists of glucocorticoid receptor signaling (AID 588532; active means well fitted curve in the direction sought with a large enough effect in the signal ratio, with a control signal flat; the % refers to the signal ratio;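 further: 100% = dexamethasone at 0.1 µM and 0% = DMSO only wells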); settings: HeLa MMTV-bla, beta-lactamase ratio, agonist, 18 h; stronger effect = higher value; percent of dexamethasone control, DMSO zero
How it was run: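 Using MMTV-bla HeLa cells in medium with 1% stripped FBS and 25 mM HEPES, compounds were titrated and incubated overnight-length (18 h). Beta-lactamase cleavage of CCF4 was quantified by dual-emission fluorescence.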

[22] = molecular target: Glucocorticoid receptor (Homo sapiens) (UniProt P04150); assay: qHTS assay for small molecule antagonists of glucocorticoid receptor signaling (AID 588533; active means well fitted inhibition curve with a large enough effect in the signal ratio, with a control signal flat, not every such curve was filed as active; the % refers to the signal ratio;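 further: cells stimulated with 2 nM dexamethasone as agonist; on the % scale 0 is the no-effect control and ±100 the full control effect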)
How it was run: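 Antagonist-mode qHTS: compound titrations added to GRE-bla HeLa cells, then dexamethasone 2 nM final; 18 h, 37 C. CCF4 FRET fluorescence normalized to dexamethasone and DMSO; IC50 from Hill fit.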

[23] = qHTS assay for small molecule antagonists of peroxisome proliferator-activated receptor delta signaling (AID 588535); settings: HEK293T PPARd-UAS-bla, beta-lactamase FRET ratio, 18 h; 460 nm channel;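 further: cells co-treated with a PPAR-delta agonist as stimulator during compound exposure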
How it was run: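 Antagonist-mode qHTS using GeneBLAzer PPAR-delta-UAS-bla HEK293T cells; compound exposure 18 hrs at 37 C over a titration. Ratiometric CCF4 fluorescence at 460/530 nm; concentration-response points fitted to the Hill equation.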

Sequence of Glucocorticoid receptor (Homo sapiens) (P04150 whole entry, looked up): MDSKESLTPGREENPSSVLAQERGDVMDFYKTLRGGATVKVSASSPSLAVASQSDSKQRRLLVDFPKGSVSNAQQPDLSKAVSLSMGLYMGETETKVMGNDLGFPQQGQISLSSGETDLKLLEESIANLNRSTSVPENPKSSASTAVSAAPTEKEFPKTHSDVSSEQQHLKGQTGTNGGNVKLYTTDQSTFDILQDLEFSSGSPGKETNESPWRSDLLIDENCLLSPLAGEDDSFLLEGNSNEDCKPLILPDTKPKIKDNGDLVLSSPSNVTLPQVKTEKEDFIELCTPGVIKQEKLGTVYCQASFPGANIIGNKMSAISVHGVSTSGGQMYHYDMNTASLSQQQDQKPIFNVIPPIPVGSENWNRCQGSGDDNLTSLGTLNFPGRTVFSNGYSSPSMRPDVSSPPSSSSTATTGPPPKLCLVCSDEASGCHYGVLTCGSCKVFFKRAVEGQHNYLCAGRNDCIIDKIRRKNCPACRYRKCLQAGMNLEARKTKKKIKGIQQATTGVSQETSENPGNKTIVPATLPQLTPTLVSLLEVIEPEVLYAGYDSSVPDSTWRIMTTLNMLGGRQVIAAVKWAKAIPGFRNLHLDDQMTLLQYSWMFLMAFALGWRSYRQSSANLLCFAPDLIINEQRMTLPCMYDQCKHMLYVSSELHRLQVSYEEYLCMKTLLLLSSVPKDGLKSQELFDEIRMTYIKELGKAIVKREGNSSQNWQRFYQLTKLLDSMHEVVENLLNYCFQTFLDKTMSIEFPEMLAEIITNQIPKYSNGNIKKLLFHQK
Sequence of Bile acid receptor (Homo sapiens) (Q96RI1 whole entry, looked up): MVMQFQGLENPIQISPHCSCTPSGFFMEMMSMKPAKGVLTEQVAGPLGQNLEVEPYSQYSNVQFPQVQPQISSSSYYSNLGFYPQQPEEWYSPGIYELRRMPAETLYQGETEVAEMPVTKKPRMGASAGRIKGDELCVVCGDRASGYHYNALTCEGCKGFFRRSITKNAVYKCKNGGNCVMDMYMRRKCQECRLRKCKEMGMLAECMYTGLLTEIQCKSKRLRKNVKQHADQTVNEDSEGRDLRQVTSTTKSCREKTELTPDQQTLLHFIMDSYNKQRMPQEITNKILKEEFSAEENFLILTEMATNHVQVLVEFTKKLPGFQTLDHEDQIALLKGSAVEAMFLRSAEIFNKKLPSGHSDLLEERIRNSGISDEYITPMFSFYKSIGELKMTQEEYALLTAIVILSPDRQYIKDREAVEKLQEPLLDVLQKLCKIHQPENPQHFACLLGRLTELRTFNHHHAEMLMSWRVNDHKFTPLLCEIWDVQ
Sequence of Estrogen receptor (Homo sapiens) (P03372 whole entry, looked up): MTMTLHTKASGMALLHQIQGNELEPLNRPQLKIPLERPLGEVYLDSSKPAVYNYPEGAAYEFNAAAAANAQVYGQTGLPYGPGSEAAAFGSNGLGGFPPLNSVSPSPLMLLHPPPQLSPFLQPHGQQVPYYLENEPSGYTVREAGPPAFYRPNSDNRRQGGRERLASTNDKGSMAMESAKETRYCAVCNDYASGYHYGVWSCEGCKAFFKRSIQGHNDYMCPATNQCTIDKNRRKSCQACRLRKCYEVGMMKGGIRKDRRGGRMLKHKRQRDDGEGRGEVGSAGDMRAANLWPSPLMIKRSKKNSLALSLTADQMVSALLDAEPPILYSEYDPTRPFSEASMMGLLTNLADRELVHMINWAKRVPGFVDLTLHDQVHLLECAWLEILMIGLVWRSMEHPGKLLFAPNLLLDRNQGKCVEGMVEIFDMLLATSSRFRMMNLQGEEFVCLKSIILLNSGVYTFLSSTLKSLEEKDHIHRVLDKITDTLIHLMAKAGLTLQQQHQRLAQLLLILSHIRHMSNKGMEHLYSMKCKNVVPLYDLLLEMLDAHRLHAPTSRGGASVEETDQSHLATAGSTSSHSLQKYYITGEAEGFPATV

CC(CCC(=O)O)(c1ccc(O)cc1)c1ccc(O)cc1
active: Potency [19] 12.6 µM
inactive: Potency [1] | Potency [2] | Potency [3] | Potency [4] | Potency [5] | Potency [6] | Potency [7] | Potency [8] | Potency [9] | Potency [10] | Potency [11] | Potency [12] | Potency [13] | Potency [14] | Potency [15] | Potency [16] | Potency [17] | outcome [18] | Potency [20] | activation [21] 3.51% and -3.34% | Potency [22]
-42.6% and 42.4%: max response [23]
